# Compound activity as filed in PubChem BioAssay.
# Only some compounds are listed: those with a hit (about 11% of all), similar ones and a draw of the others.
# AMA1-RON2 inh: AMA1-RON2 (P. falciparum) interaction inhibition; AlphaScreen AMA1-biotinylated RON2 peptide binding; Potency, µM (highest dose often 58.2 µM), for inactives: at the top dose activity change, negative = inhibition, actives largely listed as inhibitors; hit rate 0.2% among 360,000;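 also: 0% = vehicle wells and -100% = peptide control; nearly all actives have a fitted effect of over 45% in size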
#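 AMA1 (3D7) with his tag at 25 nM final met compounds first, then biotinylated RON2 peptide at 25 nM; detection used donor plus acceptor beads, 10 µg/mL apiece, read by AlphaScreen after 30 min at room temperature.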
# HCV inh: HCV inhibition. Huh7.5.1 HCVcc-Cre infection, luciferase reporter, 44 h. Potency, µM (top dose mostly 41.8 µM), for the others: top-dose activity change, negative = inhibition, most hits filed as inhibitors. hit rate 3.4% among 340,000
#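 Antiviral activity was scored by luciferase reporter output from cells infected with HCVcc-Cre (~0.5 moi) in presence of compound, 44 h infection period, cells seeded 1,000/well 4 h prior.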
# Pf growth 48h: P. falciparum growth inhibition at 48 hours (one generation); P. falciparum luciferase growth in erythrocytes, 48 h; Potency, µM (top dose mostly 28.7 µM), for the others: at the highest dose activity change, negative = inhibition, usual class: inhibitors; hit rate 5.9% among 310,000; AID 504832
#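 Here the parasites carry a stable luciferase gene and grow inside erythrocytes in Albumax-based RPMI medium with compound for one erythrocytic cycle. Activity is scored as loss of luminescent signal.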
# AmpC no deterg: AmpC beta-lactamase inhibition without detergent; AmpC nitrocefin hydrolysis, absorbance 480 nm, 0.0001% Triton; P00811; hit rate 0.52% among 330,000; Potency, µM (highest dose often 57.1 µM), for inactives: at the top dose activity change, negative = inhibition, usual class: inhibitors; AID 485341;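 also: plate controls were no compound for no effect and no enzyme for full effect; nearly all actives have a fitted effect of over 20% in size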
# Target sequence (P00811 whole entry, looked up): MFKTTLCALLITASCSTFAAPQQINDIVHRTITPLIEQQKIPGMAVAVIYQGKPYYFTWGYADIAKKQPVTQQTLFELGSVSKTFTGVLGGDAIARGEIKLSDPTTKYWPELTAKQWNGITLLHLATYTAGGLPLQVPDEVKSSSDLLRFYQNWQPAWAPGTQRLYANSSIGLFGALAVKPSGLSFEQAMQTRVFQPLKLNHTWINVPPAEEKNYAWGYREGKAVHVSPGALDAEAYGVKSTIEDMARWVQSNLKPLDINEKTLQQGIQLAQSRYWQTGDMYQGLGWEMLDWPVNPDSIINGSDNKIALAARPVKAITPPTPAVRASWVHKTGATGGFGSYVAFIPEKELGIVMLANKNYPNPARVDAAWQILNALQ
#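 AmpC (5.3 nM in the dispensed reagent) in 20 mM phosphate pH 7.0 with 0.01% (detergent screen) or 0.0001% Triton X-100 was preincubated with compounds for 15 min at room temperature. Nitrocefin was then added from an 800 uM solution, and hydrolysis was followed at 480 nm.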
# Pf growth 96h: inhibits malaria parasite growth, 96 h. P. falciparum luciferase reporter growth, 96 h. AID 504834. Potency, µM (doses to about 28.7 µM), without a hit: at the highest dose activity change, negative = inhibition, most hits filed as inhibitors. hit rate 6.9% among 320,000
#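 Luminescence readout: decreased luciferase signal marks inhibited growth of reporter-expressing P. falciparum in infected red cells (2% hematocrit, 0.05% parasitemia final), exposed to compound two generations (96 h, 37 C, 5% CO2).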
# AmpC detergent: inhibitors of E. coli AmpC beta-lactamase with detergent | hit rate 0.041% among 370,000 | Potency, µM (series often up to 114 µM), for the others: at the top dose activity change, negative = inhibition, actives largely listed as inhibitors | P00811 | AID 485294 | AmpC hydrolysis of nitrocefin, absorbance 480 nm, 0.01% Triton;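 also: 0% = no-compound wells and -100% = no-enzyme wells; nearly all actives have a fitted effect of over 25% in size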
#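 AmpC (5.3 nM in the dispensed reagent) in 20 mM phosphate pH 7.0 with 0.01% (detergent screen) or 0.0001% Triton X-100 was preincubated with compounds for 15 min at room temperature. Nitrocefin was then added from an 800 uM solution, and hydrolysis was followed at 480 nm.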
# * marks the source's active call; other numbers are inactive results; ? = inconclusive; · = not tested or not shown. Calls follow the shape of the dose curve; as a rule, active = well fitted curve in the direction sought with a large enough effect; inconclusive = small, poorly fitted or top-dose-only effect, or another doubt; inactive = no such curve, though single readings can be large; an effect the other way counts as inactive or inconclusive. Unless noted, % is scaled to controls: 0 for no effect and ±100 for the full control effect; potency is read from the fitted curve at half-maximal effect.
SMILES,AMA1-RON2 inh,HCV inh,Pf growth 48h,AmpC no deterg,Pf growth 96h,AmpC detergent
CCC1CCCCN1C(=O)CSc1nc2c([nH]c3ccccc32)c(=O)n1-c1ccc(OC)cc1 (centres undefined),·,·,·,·,·,7%
CCOC(=O)C1CCCN(c2ncnc3c2[nH]c2cccc(OC)c23)C1 (centres undefined),·,·,12µM*,48%,·,0%
Cc1nc2cccnc2n1-c1cccc(C(=O)NCCN(C)C)c1,·,·,·,·,·,11%
OCCNC(=S)NCCc1ccccc1,-7%,4%,16%,-15%,86%,3%
COC(=O)C1=C(C)NC(C)=C(C(=O)OC(C)C)[C@H]1c1cccc2nonc12,·,·,4.5µM*,·,2.6µM*,·
COc1ccc(-c2ccc(NS(=O)(=O)c3cc(C)c(C)cc3C)cc2)nn1,·,·,·,·,·,15%
Cn1nc(C(F)(F)F)c2cc(C(=O)Nc3ccc(F)cc3)sc21,-20%,?,?,-33%,?,0%
Cc1oc(CSCCSCc2cc(C(=O)O)c(C)o2)cc1C(=O)O,3%,18%,7%,171%,15µM*,?
NCc1ccccc1Sc1ccccc1CO,·,·,-19%,·,-27%,·
CCOC(=O)c1ccc(N=c2sc(C(=O)OC)cc(=O)n2-c2ccc(C(=O)OCC)cc2)cc1,-18%,10µM*,?,?,15%,-11%
CCOc1ccc(CN(C)C(=O)CCc2ccc(S(=O)(=O)N3CCCCCC3)cc2)cc1,14%,4µM*,13µM*,66%,?,?
Cc1nc2ccc(N)cc2c(=O)n1Cc1ccc(Cl)cc1,28%,-3%,14%,-33%,53%,1%
CCCCOc1ccc(CNn2c(C)nc3ccccc3c2=O)cc1,5%,10µM*,25%,-13%,0%,-2%
COc1cc(C(=O)NC(=S)Nc2ccccc2N2CCCC2)cc(OC)c1OC,7%,11µM*,0%,84%,-11%,-10%
CCCCN1C(=O)Cc2c1nc(N)c1c(N)nc(N(CCC)CCC)c(C#N)c21,23%,4µM*,4.7µM*,-54%,4.1µM*,-5%
COc1ccc(-n2nc3c(c2NC(=O)c2ccc(Br)o2)CS(=O)(=O)C3)cc1,8%,12%,-3%,-28%,?,-13%
CC(C)c1ccccc1NC(=S)NN(Cc1ccccc1)c1ccccc1,59%,?,?,-23%,12µM*,5%
CC(C)(C)CN1CCN(CC#Cc2ccccc2)CC1CCO (centres undefined),2%,-6%,14%,69%,?,4%
COc1ccc(Cl)cc1NC(=O)CSc1nc(=O)[nH]c2c1CCC2,·,·,·,·,·,1%
CCN(CC)S(=O)(=O)c1cc(C(=O)Nc2ccc(Cl)cn2)ccc1C,-5%,16µM*,124%,-24%,·,-7%
CCOC(=O)c1c(C)[nH]c(-c2csc(C)n2)c1C,-18%,?,60%,-17%,83%,0%
COc1ccc2oc(=O)cc(CN3CCN(C(=O)c4ccccc4)CC3)c2c1,·,·,·,·,·,8%
Cc1ccc(CCNC(=O)CN(c2ccc(C)cc2)S(=O)(=O)c2c(C)noc2C)cc1,1%,5%,-14%,63%,?,-3%
O=[N+]([O-])c1ccc(/C=N/Nc2nc(N3CCCCC3)nc(N3CCCCC3)n2)o1,-9%,14µM*,?,-56%,·,4%
CNc1ncnc(Sc2nc(N)nc3nc[nH]c23)c1[N+](=O)[O-],-6%,?,·,·,·,·
SMILES,AMA1-RON2 inh,HCV inh,Pf growth 48h,AmpC no deterg,Pf growth 96h,AmpC detergent
O=C(CC(=O)Nc1ccc(Cl)cc1)N/N=C\c1cccc(F)c1,10%,26%,2%,1%,10µM*,0%
CC(C)c1ccc(NC(=O)C2CCCN(S(=O)(=O)c3cccc4cccnc34)C2)cc1 (centres undefined),·,·,·,·,·,6%
CC(C)n1c(=O)c(C=Nc2ccc(S(N)(=O)=O)cc2)c(O)n(Cc2ccco2)c1=O,0%,8%,0%,22µM*,-8%,-9%
O=C1c2ccccc2CC1(Cc1ccccc1)Cc1ccccc1,4%,2%,13µM*,-29%,?,-12%
CN1CCN(C(c2ccccc2)c2ccccc2)CC1,17%,?,?,1%,6%,-1%
C#Cc1ccc([C@H]2C=C(C(=O)N3CCN(Cc4ccc5c(c4)OCO5)CC3)O[C@@H](OCC)[C@@H]2CCCO)cc1,-23%,?,4.1µM*,209%,4.1µM*,10%
O=C(CSc1ccc(C(F)(F)F)cn1)Nc1ccccc1,-22%,22%,2%,-9%,18%,7%
CCOc1cc(/C=N/O)ccc1OCc1ccc([N+](=O)[O-])cc1,-8%,?,-27%,-44%,9%,-14%
Oc1c(C(Nc2ccccn2)c2cccnc2)cc(Cl)c2cccnc12 (centres undefined),?,?,4.7µM*,-25%,90%,-4%
CN(C)c1ccc(C(C(=O)NCC2CCCO2)N(C(=O)c2snc(C(N)=O)c2N)c2ccc3c(c2)OCO3)cc1 (centres undefined),-30%,-17%,?,165%,?,?
O=C1CCCN2N=C(SCC(=O)Nc3cccc(C(F)(F)F)c3)SC2=N1,-7%,6.3µM*,?,-17%,-36%,?
c1ccc(CN2CCN(c3nc(N4CCOCC4)c4ccccc4n3)CC2)cc1,52%,?,·,·,·,·
Cn1c(=O)c2c(-c3ccccc3F)c3c(nc2n(C)c1=O)-c1ccccc1C3O (centres undefined),-2%,4%,-21%,-11%,0.23µM*,-8%
CCOc1cc(C#N)c(-n2nnc3c(sc4nc(C)cc(C)c43)c2=O)cc1OCC,·,·,·,·,·,3%
CCC(C)(C)C1CCC2(CC1)NC(=O)N(CC(=O)N(C)Cc1ccc3c(c1)OCCO3)C2=O (centres undefined),-3%,13µM*,?,-17%,-88%,2%
CCCCCCCCCCCCCC[N+](C)(C)Cc1ccccc1,·,·,1.7µM*,·,2.7µM*,·
O=c1c2oc3ccccc3c2n(Cc2ccccc2F)c(=O)n1Cc1ccccc1,·,·,·,·,·,-2%
CCN(CC)S(=O)(=O)c1ccc2c(c1)nc(CN(C)C(=O)Nc1ccc(C)c(Cl)c1)n2C,·,·,·,·,·,0%
OC(COc1ccccc1)Cn1c2ccccc2c2ccccc21 (centres undefined),4%,?,?,-25%,196%,-2%
CCCCSc1nnc(-c2ccc(NC(=O)CCc3ccccc3)cc2)n1C,6%,-18%,?,-14%,12µM*,-4%
